Cy5 interf NS3h: counter-screen for HCV NS3 helicase inhibitors: fluorescence interference; Cy5-dT15 DNA with NS3h; actives lie on both sides; signal over control mean, under 1 quenches; fluorescence interference ratio at 100 µM; hit rate 6% among 16,000; AID 720488;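 active = compound fluorescence over control fluorescence at most 0.8, a quencher, or at least a set upper limit, an enhancer; inactive = ratio between 0.8 and the set upper limit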
HCV NS3h FP: blocks HCV NS3 helicase binding to DNA | NS3h Cy5-dT15 DNA binding, fluorescence polarization | AID 687043 | inhibition, % at 100 µM | hit rate 1.6% among 16,000;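 active = inhibition above the average over every tested compound plus 3 SD, cut at about 40% in these data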
Each line names hits and unclear results; the compound was inactive in the other large screens. An excerpt weighted towards active compounds, which were near 6.8% of everything screened.

O=C(NCCN1CCN(Cc2ccccc2)CC1)C(=O)Nc1ccc(Cl)cc1	none
O=C1NN(c2ccccc2)C(=O)/C1=C/c1cccn1-c1ccc([N+](=O)[O-])cc1	Cy5 interf NS3h 0.61
O=C(CN1C(=O)c2ccccc2C1=O)Nc1ccc(Br)cc1	none
O=C1NN(c2ccccc2)C(=O)/C1=C/c1cc([N+](=O)[O-])c(Cl)cc1Cl	none
Cc1cccc(N2C(=O)/C(=C/c3ccc4c(c3)OCO4)SC2=S)c1C	Cy5 interf NS3h 0.77
CCOc1cc(/C=C(\C#N)c2nn(CCO)c(N)c2C#N)cc(Br)c1OC	none
CSc1ccc(S(=O)(=O)N(CC(=O)Nc2ccc(C)cc2)c2ccc(C)cc2)cc1	Cy5 interf NS3h 0.68
Cc1cc(Cl)c2cc(C(=O)O)ccc2n1	none
COc1cc(CN2CCN(Cc3cccc(C)c3)CC2)c([N+](=O)[O-])cc1OC	none
CC(C)OP(C)(=O)CN1CCCC1=O (configuration not stated)	none
O=C(CC1S/C(=N/N=C\c2cccs2)NC1=O)Nc1ccc(Cl)c(Cl)c1 (configuration not stated)	none
CCOC(=O)C1=C(C)N=c2s/c(=C\c3ccc(N(CC)CC)o3)c(=O)n2C1c1ccc(OC)c(OC)c1 (configuration not stated)	none
CCOc1ccc(-c2nc(Cc3c(F)cccc3Cl)no2)cc1	none
Cc1ccc(C2CC(C(F)(F)F)n3ncc(C(=O)NCCN4CCOCC4)c3N2)cc1 (configuration not stated)	Cy5 interf NS3h 0.77
Cc1cccc(C)c1NS(=O)(=O)c1cccc2cccnc12	none
CC(C)(C)C(=O)/C=C(/O)C(=O)NCc1ccccc1	none
N#Cc1c(N)nc2c(c1-c1ccccc1Cl)CC(c1ccccc1)CC2 (configuration not stated)	none
Cc1ccc(C(=O)Nc2ccc(S(=O)(=O)N3CCCC3)cc2)cc1	none
N#Cc1ccccc1N=C1C(=O)Nc2ccccc21	none
NC(=O)c1ccc[n+](CC(=O)c2cc3ccccc3oc2=O)c1	Cy5 interf NS3h 0.6
COc1cc(/C=C2\SC(=S)N(C3CCS(=O)(=O)C3)C2=O)ccc1O (configuration not stated)	none
O=C1Nc2ccc([N+](=O)[O-])cc2C1=Nc1ccc(-c2ccc(N=C3C(=O)Nc4ccc([N+](=O)[O-])cc43)cc2)cc1	Cy5 interf NS3h 0.77
O=C(N/N=C\c1ccc(F)cc1)/C(=C\c1cccs1)NC(=O)c1ccccc1	none
COc1ccc(C2CC(C(F)(F)F)n3ncc(C(=O)Nc4ccccc4SC)c3N2)cc1 (configuration not stated)	none
CCOc1cc(C(=S)N2CCOCC2)cc(Br)c1O	Cy5 interf NS3h 0.72
COc1ccc(C2CC(C(F)(F)F)n3ncc(C(=O)NC(C)(C)C)c3N2)cc1 (configuration not stated)	Cy5 interf NS3h 0.69
Cc1ccc(C(=O)CSc2nc3ccccc3c(=O)n2-c2ccccc2)cc1	none
O=C1NC(=O)N(c2cccc(F)c2)C(=O)/C1=C/c1ccc(O)c(Cl)c1	none
COc1ccc(C2CC(C(F)(F)F)n3ncc(C(=O)N4CCN(Cc5ccccc5)CC4)c3N2)cc1OC (configuration not stated)	Cy5 interf NS3h 0.61
O=C(Nc1nccs1)c1cccc(N2C(=O)c3ccccc3C2=O)c1	Cy5 interf NS3h 1.2
Cc1ccc(C2CC(C(F)(F)F)n3ncc(C(=O)N4CCN(c5ccc(F)cc5)CC4)c3N2)cc1 (configuration not stated)	Cy5 interf NS3h 0.63
CC(N=Cc1c(-c2ccccc2)[nH]n(-c2nc3ccccc3s2)c1=O)c1ccccc1 (configuration not stated)	none
C/C(=N/N=C1\NC(=O)C(CC(=O)Nc2ccc(Cl)cc2Cl)S1)c1ccc(F)cc1 (configuration not stated)	Cy5 interf NS3h 1.2
COCCOC(=O)c1c(C)oc2ccc(OCc3cccc(Cl)c3)cc12	Cy5 interf NS3h 0.79
O=C1C2=C(Nc3[nH]n(-c4ccccc4)c(=O)c3C2c2ccccc2)c2ccccc21 (configuration not stated)	Cy5 interf NS3h 0.76
COc1cc(C=O)ccc1OC(=O)c1cc(OC)c(OC)c(OC)c1	Cy5 interf NS3h 0.67
O=C1c2ccccc2C(=O)N1N1C(=O)c2cccc([N+](=O)[O-])c2C1=O	none
CCOc1ccc(/C=C2\C(=O)NC(=O)N(c3ccc(Cl)cc3)C2=O)cc1Cl	none
CC(=O)NC(NC(C)=O)c1ccc(F)cc1	none
CCOc1ccc2c(c1)-c1c(ssc1=S)C(C)(C)N2C(=O)c1cccnc1	none
CC(C)CC(NC(=O)c1ccco1)C(=O)O (configuration not stated)	none
O=C(O)/C=C/C(=O)Nc1ccc(S(=O)(=O)N2CCCCCC2)cc1	Cy5 interf NS3h 0.78
COc1ccc(C2C3=C(CC(C)(C)CC3=O)OC3=C2C(=O)CC(C)(C)C3)cc1Br	none
Nc1ccc2nc(SCC(=O)Nc3ccc4nc(SCC(=O)NC5CC5)sc4c3)sc2c1	none
O=C1NC(=O)C(=Cc2ccccc2OCc2ccccc2F)C(=O)N1	none
N/C(Cc1cccc2ccccc12)=N/OC(=O)c1ccco1	none
CCOc1cc(C(=S)N2CCOCC2)ccc1OC(=O)Cc1ccccc1	none
Cc1cc([N+](=O)[O-])ccc1-c1cc2ccccc2oc1=O	Cy5 interf NS3h 0.69
CN(C1=NC(=O)/C(=C\c2ccc(Cl)cc2)S1)c1ccc(O)cc1	none
CC(C)(C)c1ccc(C(=O)Nc2ccc(N)cc2)cc1	none
CC(Oc1ccccc1)C(=O)Nc1cccc(C(=O)Nc2ccccc2Cl)c1 (configuration not stated)	none
COc1ccc(NC(=O)c2cccc(C(F)(F)F)c2)c2ccccc12	none
COC(=O)c1nnn(-c2cc3nccnc3cc2F)c1C(=O)OC	Cy5 interf NS3h 0.72
CCN(CC)CCNc1ccc(Nc2ccnc3cc4ccccc4cc23)cc1	Cy5 interf NS3h 0.58
COc1ccc(/C=C2\SC(=S)N(CCCC(=O)Nc3ncc(Cc4cccc([N+](=O)[O-])c4)s3)C2=O)cc1OC	none
O=C(CCN1C(=O)/C(=C/c2cccs2)SC1=S)Nc1nc2ccccc2s1	Cy5 interf NS3h 0.71
Nc1ccc[n+](CC(=O)c2ccccc2)c1	Cy5 interf NS3h 0.75
CC(=O)Nc1ccccc1NC(=O)/C=C/c1ccccc1	none
CCN(CC)C(=O)COc1ccc2oc(C)c(C(=O)OC(C)C)c2c1	Cy5 interf NS3h 0.79
O=C(CN1C(=O)S/C(=C/c2ccccc2F)C1=O)Nc1cccc(O)c1	none
C/C(=N/NC(=O)/C(=C\c1ccc2c(c1)OCO2)NC(=O)c1ccccc1)c1ccc(F)cc1	none
CSc1ccc(S(=O)(=O)N(CC(=O)Nc2ccc(C(C)=O)cc2)c2ccc(C)cc2)cc1	Cy5 interf NS3h 0.73
O=C(c1ccccc1)N1CCN(C(=O)c2cnn3c2NC(c2ccc(Br)cc2)CC3C(F)(F)F)CC1 (configuration not stated)	none
N#C/C(=C/c1ccc(-c2ccc(C(=O)O)c(Cl)c2)o1)C(=O)Nc1ccccc1	none
Cc1nc(N=C(N)NC(=O)c2ccccc2N)nc2ccccc12	Cy5 interf NS3h 1.2
COc1ccc(Cl)cc1C(=O)Nc1cccc2nsnc12	none
O=C(Nc1cccc(I)c1)c1cc2ccccc2oc1=O	none
CC1=NN(c2ccccc2)C(=O)/C1=C\c1cn(CCC#N)nc1-c1ccc(Br)cc1	none
CNC(=O)C(=O)Nc1ccc(C(C)C)cc1	none
CC1=CC(C)(C)C(C#N)(C#N)C(N)=C1C#N	none
Cc1cccc(C)c1NC(=O)C1COc2ccccc2O1 (configuration not stated)	none
Cc1nc(-c2ccccc2)nc2[nH]ccc(=O)c12	Cy5 interf NS3h 0.8
O=C1ON=C(c2ccc(Cl)cc2)/C1=C/c1ccccc1Cl	none
CC(C)(C)C(=O)/C=C(N)\C=C\c1ccccc1	Cy5 interf NS3h 0.64
COC(=O)c1cc(NC(=O)c2ccc(-c3ccc([N+](=O)[O-])cc3)o2)cc(C(=O)OC)c1	none
COC(=O)c1ccc(/C=C2\C(=O)NC(=O)N(c3cc(C)cc(C)c3)C2=O)cc1	none
COc1ccc(-c2cc(=O)n3[nH]c(-c4ccc(C)cc4)c(C)c3n2)cc1	none
Cc1ccc(C(=O)Oc2cccc(C3C4=C(CC(C)(C)CC4=O)NC4=C3C(=O)c3ccccc34)c2)cc1 (configuration not stated)	none
